# Results as given in the supplement of paper PMC11732987, “Enantioselective OTUD7B fragment discovery through chemoproteomics screening and high-throughput optimisation” (Communications Chemistry, 2025).
# Values without a mark were called inactive.
# What was measured:
# Test in all cases: log2 ratio of Biotin-Ahx-Ub-VS probe labelling (fragment/DMSO); higher = less target engagement (more negative = stronger competition), active = hit call of the paper (q ≤ 0.05, log2 ratio ≤ -1)
# Conditions in all cases: compound concentration: 200 uM; treatment time: 3 h
# USP19 = target: T1, USP19 (UniProt O94966)
# T1 sequence (whole entry): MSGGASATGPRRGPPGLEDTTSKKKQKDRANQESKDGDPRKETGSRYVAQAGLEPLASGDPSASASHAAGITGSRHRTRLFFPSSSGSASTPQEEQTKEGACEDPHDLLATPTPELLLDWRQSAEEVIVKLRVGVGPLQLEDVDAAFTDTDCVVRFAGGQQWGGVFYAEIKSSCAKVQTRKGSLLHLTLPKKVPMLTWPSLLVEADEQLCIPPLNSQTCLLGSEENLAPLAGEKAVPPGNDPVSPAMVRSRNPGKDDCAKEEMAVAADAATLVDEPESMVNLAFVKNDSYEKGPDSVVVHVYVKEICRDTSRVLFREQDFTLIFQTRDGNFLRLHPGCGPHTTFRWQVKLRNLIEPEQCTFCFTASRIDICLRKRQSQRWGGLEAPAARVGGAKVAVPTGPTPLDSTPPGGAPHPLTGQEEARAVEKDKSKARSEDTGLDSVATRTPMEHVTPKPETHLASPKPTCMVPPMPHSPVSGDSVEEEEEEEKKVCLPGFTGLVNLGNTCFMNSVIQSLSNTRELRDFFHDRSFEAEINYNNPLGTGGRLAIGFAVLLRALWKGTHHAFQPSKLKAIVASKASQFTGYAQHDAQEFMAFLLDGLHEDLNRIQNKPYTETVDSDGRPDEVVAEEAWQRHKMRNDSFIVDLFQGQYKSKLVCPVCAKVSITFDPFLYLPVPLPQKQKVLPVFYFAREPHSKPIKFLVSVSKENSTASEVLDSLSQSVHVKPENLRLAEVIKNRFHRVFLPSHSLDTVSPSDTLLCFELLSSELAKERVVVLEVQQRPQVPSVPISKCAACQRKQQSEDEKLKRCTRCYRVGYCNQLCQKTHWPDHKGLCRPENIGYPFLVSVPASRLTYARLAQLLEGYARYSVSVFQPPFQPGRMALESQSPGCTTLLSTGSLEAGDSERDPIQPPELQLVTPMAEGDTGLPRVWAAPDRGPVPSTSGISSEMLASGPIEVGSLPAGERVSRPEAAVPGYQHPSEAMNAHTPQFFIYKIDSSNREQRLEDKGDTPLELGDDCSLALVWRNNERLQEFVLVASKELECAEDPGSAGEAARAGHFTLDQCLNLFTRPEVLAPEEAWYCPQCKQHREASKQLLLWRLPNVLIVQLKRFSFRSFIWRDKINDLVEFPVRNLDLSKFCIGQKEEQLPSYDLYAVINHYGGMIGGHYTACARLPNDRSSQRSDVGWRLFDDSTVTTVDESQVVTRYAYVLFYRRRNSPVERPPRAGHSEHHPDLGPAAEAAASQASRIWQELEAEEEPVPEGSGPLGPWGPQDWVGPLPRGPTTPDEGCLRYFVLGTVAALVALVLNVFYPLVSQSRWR
# In short: (§1)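 Labelled DUBs from HEK293T lysate were NeutrAvidin-enriched, digested with LysC and trypsin, and run by diaPASEF LC-MS/MS. Before that, each 495 µg sample in Tris/CHAPS/IGEPAL buffer with protease inhibitors was treated in triplicate with fragment at 200 µM or vehicle for 3 h, then with Biotin-Ahx-Ub-VS at 0.5 µM final for 1 h. Values are average log2 ratios of fragment over vehicle by unpaired t-test, based on global-median-normalised Spectronaut label-free quantities from proteins with ≥2 unique peptides.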
# USP22 = target: T2, USP22 (UniProt Q9UPT9)
# T2 sequence (whole entry): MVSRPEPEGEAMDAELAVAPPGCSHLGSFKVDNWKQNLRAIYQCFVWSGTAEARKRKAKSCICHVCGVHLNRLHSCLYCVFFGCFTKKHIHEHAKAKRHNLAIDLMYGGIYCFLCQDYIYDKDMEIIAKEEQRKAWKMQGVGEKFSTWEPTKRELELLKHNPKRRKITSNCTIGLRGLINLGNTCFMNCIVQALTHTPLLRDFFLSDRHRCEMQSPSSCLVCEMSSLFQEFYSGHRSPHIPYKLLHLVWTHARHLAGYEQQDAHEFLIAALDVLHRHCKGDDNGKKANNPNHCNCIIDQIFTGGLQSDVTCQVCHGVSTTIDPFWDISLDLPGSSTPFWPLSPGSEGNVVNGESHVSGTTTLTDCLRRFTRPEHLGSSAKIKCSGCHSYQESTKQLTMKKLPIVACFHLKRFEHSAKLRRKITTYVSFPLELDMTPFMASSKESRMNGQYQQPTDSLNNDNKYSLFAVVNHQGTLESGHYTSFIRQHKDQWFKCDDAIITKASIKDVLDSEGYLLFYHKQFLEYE
# In short: as §1
# USP24 = USP24 (UniProt Q9UPU5)
# Sequence of USP24 (Q9UPU5 whole entry): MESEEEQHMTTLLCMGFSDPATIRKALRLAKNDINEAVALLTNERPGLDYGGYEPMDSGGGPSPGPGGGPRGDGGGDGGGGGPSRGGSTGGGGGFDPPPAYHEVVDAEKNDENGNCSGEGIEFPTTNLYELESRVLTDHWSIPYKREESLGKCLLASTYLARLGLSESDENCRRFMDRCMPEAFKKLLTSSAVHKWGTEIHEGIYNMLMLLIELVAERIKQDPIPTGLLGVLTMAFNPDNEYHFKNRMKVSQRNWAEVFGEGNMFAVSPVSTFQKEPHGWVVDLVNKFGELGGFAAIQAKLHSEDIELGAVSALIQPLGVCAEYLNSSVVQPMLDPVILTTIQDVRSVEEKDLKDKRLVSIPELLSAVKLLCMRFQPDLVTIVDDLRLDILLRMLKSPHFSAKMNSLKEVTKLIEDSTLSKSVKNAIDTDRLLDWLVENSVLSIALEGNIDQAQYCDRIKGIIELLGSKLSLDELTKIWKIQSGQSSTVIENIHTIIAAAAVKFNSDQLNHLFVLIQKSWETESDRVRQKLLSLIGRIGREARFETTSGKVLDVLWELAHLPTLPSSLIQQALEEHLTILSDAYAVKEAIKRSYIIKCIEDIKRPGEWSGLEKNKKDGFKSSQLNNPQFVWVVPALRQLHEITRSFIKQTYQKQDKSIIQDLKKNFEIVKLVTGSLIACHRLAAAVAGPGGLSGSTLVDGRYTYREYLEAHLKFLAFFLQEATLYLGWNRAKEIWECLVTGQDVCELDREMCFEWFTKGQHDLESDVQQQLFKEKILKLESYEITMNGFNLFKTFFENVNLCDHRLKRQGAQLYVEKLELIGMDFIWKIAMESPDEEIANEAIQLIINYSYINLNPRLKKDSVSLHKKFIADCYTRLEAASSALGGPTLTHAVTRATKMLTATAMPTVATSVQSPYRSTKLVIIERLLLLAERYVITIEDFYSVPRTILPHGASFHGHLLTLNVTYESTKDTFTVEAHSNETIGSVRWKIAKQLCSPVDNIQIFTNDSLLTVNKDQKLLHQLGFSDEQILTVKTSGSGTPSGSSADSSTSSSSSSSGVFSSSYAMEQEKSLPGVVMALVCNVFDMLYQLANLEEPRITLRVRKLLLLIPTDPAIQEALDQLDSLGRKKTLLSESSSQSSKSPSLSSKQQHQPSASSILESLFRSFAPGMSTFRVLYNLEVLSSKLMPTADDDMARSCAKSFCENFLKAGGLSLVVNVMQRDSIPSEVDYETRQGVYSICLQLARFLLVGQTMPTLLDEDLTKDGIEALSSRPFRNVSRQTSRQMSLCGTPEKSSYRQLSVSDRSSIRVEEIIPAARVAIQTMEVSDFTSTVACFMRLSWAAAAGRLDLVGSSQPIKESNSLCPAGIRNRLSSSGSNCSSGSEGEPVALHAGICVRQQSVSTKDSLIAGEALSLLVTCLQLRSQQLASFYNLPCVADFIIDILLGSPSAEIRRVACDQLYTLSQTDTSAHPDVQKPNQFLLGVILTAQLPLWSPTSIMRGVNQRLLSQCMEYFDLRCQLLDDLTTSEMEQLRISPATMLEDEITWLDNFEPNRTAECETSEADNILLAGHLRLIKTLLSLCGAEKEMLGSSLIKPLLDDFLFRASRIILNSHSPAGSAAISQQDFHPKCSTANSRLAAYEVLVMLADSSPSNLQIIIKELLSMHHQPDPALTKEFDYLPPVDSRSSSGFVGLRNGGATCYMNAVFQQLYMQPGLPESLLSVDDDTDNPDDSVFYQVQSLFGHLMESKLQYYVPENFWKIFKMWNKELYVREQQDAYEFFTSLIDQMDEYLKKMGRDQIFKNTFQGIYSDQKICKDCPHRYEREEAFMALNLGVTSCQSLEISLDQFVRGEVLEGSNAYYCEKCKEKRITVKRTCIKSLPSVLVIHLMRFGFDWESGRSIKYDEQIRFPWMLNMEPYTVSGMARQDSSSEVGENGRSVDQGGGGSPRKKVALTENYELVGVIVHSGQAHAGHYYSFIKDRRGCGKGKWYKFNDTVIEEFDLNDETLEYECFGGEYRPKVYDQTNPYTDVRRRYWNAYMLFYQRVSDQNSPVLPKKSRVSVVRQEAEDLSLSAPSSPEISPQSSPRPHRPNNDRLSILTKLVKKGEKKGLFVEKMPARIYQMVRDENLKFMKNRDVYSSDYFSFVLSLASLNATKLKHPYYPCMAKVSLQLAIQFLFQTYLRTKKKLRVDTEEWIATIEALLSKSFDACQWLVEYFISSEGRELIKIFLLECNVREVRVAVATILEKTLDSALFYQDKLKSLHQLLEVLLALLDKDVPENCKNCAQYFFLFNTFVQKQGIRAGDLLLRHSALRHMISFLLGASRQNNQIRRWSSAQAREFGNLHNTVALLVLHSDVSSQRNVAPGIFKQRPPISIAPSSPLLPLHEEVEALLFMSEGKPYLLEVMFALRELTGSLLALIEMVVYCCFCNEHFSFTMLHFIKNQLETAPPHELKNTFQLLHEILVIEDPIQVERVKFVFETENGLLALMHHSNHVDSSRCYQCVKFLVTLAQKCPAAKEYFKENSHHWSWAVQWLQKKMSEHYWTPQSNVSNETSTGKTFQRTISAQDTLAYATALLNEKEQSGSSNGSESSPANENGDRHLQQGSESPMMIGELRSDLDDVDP
# In short: as §1
# USP25 = target: T3, USP25 (UniProt Q9UHP3)
# T3 sequence (whole entry): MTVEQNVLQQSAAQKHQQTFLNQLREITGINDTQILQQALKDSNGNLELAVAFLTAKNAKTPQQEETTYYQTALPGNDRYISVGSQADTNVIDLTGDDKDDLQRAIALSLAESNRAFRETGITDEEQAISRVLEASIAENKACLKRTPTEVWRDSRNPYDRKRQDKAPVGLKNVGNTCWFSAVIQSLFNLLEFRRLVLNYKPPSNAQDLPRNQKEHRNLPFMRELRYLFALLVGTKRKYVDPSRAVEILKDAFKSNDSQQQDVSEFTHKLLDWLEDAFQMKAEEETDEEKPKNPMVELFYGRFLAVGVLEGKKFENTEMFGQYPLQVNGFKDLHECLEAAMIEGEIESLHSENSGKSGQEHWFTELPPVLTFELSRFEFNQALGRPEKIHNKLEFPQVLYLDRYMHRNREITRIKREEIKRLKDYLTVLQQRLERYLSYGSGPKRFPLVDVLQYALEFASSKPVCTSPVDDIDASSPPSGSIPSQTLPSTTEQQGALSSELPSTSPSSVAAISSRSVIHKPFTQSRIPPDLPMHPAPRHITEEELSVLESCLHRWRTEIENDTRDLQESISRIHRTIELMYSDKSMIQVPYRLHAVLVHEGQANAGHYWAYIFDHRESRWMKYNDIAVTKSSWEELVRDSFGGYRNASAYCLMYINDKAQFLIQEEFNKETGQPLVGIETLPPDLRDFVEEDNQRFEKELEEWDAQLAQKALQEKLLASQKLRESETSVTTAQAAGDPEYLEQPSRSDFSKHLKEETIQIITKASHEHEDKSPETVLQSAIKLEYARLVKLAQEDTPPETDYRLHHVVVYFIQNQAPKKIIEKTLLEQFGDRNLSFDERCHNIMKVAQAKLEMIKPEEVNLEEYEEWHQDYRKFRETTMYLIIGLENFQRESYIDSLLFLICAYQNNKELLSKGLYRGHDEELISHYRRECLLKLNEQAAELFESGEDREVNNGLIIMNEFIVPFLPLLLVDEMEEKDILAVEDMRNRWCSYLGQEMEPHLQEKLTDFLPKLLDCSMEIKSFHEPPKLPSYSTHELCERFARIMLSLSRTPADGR
# In short: as §1
# USP28 = target: T4, USP28 (UniProt Q96RU2)
# T4 sequence (whole entry): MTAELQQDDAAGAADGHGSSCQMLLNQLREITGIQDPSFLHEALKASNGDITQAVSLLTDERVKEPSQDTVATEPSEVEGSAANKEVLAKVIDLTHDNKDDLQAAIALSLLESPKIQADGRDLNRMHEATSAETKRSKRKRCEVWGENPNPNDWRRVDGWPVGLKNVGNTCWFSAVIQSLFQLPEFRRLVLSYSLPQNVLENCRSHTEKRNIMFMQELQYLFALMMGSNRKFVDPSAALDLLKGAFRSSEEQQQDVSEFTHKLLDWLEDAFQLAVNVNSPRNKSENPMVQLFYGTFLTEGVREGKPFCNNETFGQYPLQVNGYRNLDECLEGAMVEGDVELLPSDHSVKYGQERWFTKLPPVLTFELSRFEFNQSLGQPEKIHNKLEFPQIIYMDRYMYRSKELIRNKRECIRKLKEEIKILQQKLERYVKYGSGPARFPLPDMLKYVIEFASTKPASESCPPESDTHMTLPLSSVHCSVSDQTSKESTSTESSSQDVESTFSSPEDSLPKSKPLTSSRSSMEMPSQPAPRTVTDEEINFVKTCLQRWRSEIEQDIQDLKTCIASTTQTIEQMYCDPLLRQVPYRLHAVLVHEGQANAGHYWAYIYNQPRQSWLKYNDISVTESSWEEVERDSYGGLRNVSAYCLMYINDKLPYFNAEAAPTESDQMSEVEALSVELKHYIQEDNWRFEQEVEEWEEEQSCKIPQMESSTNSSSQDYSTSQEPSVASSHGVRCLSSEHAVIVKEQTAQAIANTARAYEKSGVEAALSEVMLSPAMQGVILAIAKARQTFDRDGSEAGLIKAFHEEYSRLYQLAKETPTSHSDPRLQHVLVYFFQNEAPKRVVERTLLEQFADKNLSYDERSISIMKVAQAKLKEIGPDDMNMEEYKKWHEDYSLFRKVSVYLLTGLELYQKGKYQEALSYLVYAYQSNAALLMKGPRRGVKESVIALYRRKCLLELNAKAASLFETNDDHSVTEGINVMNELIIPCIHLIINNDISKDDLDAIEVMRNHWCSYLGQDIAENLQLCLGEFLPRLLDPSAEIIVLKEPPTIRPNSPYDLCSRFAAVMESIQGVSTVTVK
# In short: as §1
smiles,measurement,setting,value
CN(C(=O)CCl)c1nc2ccccc2s1,log2 ratio of Biotin-Ahx-Ub-VS probe labelling,USP19,-0.126
same,log2 ratio of Biotin-Ahx-Ub-VS probe labelling,USP22,-0.0338
same,log2 ratio of Biotin-Ahx-Ub-VS probe labelling,USP24,-1.2 (active)
same,log2 ratio of Biotin-Ahx-Ub-VS probe labelling,USP25,-0.235
same,log2 ratio of Biotin-Ahx-Ub-VS probe labelling,USP28,-0.444
